{"source": "PubChem BioAssay (NCI)", "note": "Compounds without any hit were thinned out: in the full panel of roughly 83,000, 20% have a hit.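 For each line, cells grew in 96-well plates with the test compound present at a single concentration for 48 hours.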 Unmarked numbers belong to inactive results. Activity calls are given as the source filed them. Rule for the calls: active = growth percent below 10; inactive = the rest.", "data": [{"tested_on": "HL-60(TB) leukemia", "assay": "NCI-60 one-dose screen, 48 h (100 = growth as untreated, 0 = no growth, -100 = all killed)", "conditions": "10 µM unless noted", "values": [{"smiles": "S=c1nc(-c2ccccn2)c(-c2ccccn2)n[nH]1", "growth": "92.8%"}, {"smiles": "Cc1ccc(S(=O)(=O)Oc2ccc(NC(=O)c3ccc(Cl)cc3)cc2)cc1", "growth": "89.2%"}, {"smiles": "CCCSc1nc(N)nc2nc[nH]c12", "growth": "74.6%"}, {"smiles": "CN1C(=O)C2(Nc3cc(Cl)ccc3S2)c2cc(Cl)ccc21", "note": "(centres undefined)", "growth": "97.8%"}, {"smiles": "Cc1ccc(/C=C2\\CNC/C(=C\\c3ccc(C)cc3)C2=O)cc1", "growth": "-29.1% (active)"}, {"smiles": "Cn1cc(-c2csc(-c3c[nH]c4ccc(F)cc34)n2)c2ccnc(Cl)c21", "growth": "72%"}, {"smiles": "Cc1cnc(-c2ccc(-c3ccc(NC(=O)Nc4c(F)cc(F)cc4F)cc3F)c3c2C(=O)NC3)[nH]1", "growth": "58.1%"}, {"smiles": "CNCC[C@H](Oc1cccc2ccccc12)c1cccs1", "growth": "85.5%"}, {"smiles": "COc1cc2nc3cc([N+](=O)[O-])ccc3c(NCCCNCC(C)(C)O)c2cc1OC", "growth": "-0.733% (active)"}, {"smiles": "CCCNc1nc2ccccc2c2c(=O)c3cccc(Cl)c3sc12", "growth": "108%"}, {"smiles": "CCOC(=O)c1cnc2ccc(Br)cc2c1Nc1cccc(S(N)(=O)=O)c1", "growth": "99.5%"}, {"smiles": "COc1cc2c(cc1O)c(=O)n(CCN(C)C)c1c3cc4c(cc3ncc21)OCO4", "growth": "-29.2% (active)"}, {"smiles": "C=C(C)[C@@H]1CC[C@]2(C)[C@H](CC=C3[C@@H]4CC(C)(C)CC[C@]4(C(=O)OC)CC[C@]32C)[C@@]1(C)CC/C(N)=N/O", "growth": "2.39% (active)"}, {"smiles": "O=C(Nn1c(NCC(=O)N2c3ccccc3Sc3ccccc32)nnc1-c1ccc(O)cc1)c1ccccc1", "growth": "98.6%"}, {"smiles": "Cc1cc(NS(=O)(=O)c2ccccc2)c(OS(=O)(=O)c2ccccc2)cc1C", "growth": "105%"}, {"smiles": "COc1ccc(Cn2nc(-c3cc(OC)c(OC)c(OC)c3)c3c2CCc2cnoc2-3)cc1OC", "growth": "16.3%"}, {"smiles": "CC(=O)OCC(=O)O[C@@H]1C[C@]2(C(C)C)O[C@@]1(C)[C@@H]1CC[C@@H](C)[C@H]1[C@@H]2OC(=O)/C=C/c1ccccc1", "growth": "82.6%"}, {"smiles": "COC(=O)c1ccc(Cn2cnc3c(N)ncnc32)cc1", "growth": "67.6%"}, {"smiles": "CC(C)(C)c1ccc(OC(=O)Nc2ccccc2)cc1", "growth": "95.9%"}, {"smiles": "COc1cccc(CNc2c3ccccc3nc3ccccc23)c1", "growth": "40.9%"}, {"smiles": "COC(=O)c1nc(-c2ccccc2)oc1S(=O)(=O)N(C)CCO", "growth": "-24.6% (active)"}, {"smiles": "CN1CCN(Cc2ccc(NC(=O)c3nc4ccc5[nH]ncc5c4c4c3CCCC4)cc2C(F)(F)F)CC1", "growth": "-57.4% (active)"}, {"smiles": "CNC(=O)OC1C(O[C@H]2C[C@H]3[C@@H]4CC=C5C[C@@H](O)CC[C@]5(C)[C@H]4CC[C@]3(C)[C@H]2[C@H](C)C(=O)CCC(C)C)OCC(O)C1OC1OCC(O)C(O)C1OC(=O)c1ccc(OC)cc1", "note": "(some centres undefined)", "growth": "-12.1% (active)"}, {"smiles": "COc1ccc2nc(C)cc(Nc3ccccc3O)c2c1", "growth": "5.11% (active)"}, {"smiles": "O=[N+]([O-])c1cccc(C(c2ccccc2)c2ccccc2)c1", "growth": "88.9%"}, {"smiles": "COc1ccc(CNc2c3ccccc3nc3ccccc23)cc1", "growth": "43%"}, {"smiles": "O=C(Nc1ccc(Nc2ncccn2)cc1)NC1C=c2ccccc2=CC1", "note": "(centres undefined)", "growth": "74.1%"}, {"smiles": "COc1ccc(/C=C/C(=O)c2ccc3cc(OC)c(OC)cc3c2)cc1OC", "growth": "44.7%"}, {"smiles": "CCNc1nc(N2CC(=O)Nc3cc(OC)ccc32)c2ccccc2n1", "growth": "-4.51% (active)"}, {"smiles": "N#Cc1ccc(Oc2ccc3ccc(=O)oc3c2)cc1", "growth": "82.7%"}, {"smiles": "COc1ccc(-c2cc(-c3cc(OC)ccc3O)[nH]c(=O)c2C#N)cc1", "growth": "16.9%"}, {"smiles": "c1cc(NCCCCN2CCOCC2)c2ccc3c(ccc4c(NCCN5CCOCC5)ccnc43)c2n1", "growth": "47.2%"}, {"smiles": "CCc1cc(Cl)c(OC)c(C(=O)NCC2CCCN2CC)c1O", "note": "(centres undefined)", "growth": "84.6%"}, {"smiles": "COc1cc(Cn2ncc3ccc(NC(=O)c4cc5ccccc5oc4=N)cc32)cc(OC)c1OC", "growth": "64.8%"}, {"smiles": "O=C(c1ccccc1)[C@@H](c1ccccc1)[C@]1(O)C(=O)Nc2ccccc21", "growth": "107%"}, {"smiles": "COc1ccccc1N1CCN(C(CNS(=O)(=O)c2ccc(Cl)cc2)c2cccnc2)CC1", "note": "(centres undefined)", "growth": "66.1%"}, {"smiles": "Cc1c(Cl)cc(Cl)c(N)c1Cl", "growth": "102%"}, {"smiles": "CCCCC#Cc1c(I)n(C)c(=O)[nH]c1=O", "growth": "-10.8% (active)"}, {"smiles": "CNC(=O)c1ccccc1CC1(O)c2ccccc2Oc2ccccc21", "growth": "17.8%"}]}]}
